From the supplement of paper PMC7411054 come the findings set out here.

Details in all cases: treatment time: 24 h
One test has as its system A549-ACTB-RAB5A. The experiment in a line: phenotypically active (imaging signature differs from DMSO and reproducible) at any of 0.3-9 uM (binary (1 = active, 0 = inactive)); higher = active. A digest of the protocol:
(§1)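 Four wells per concentration (0.3, 1, 3 or 9 µM) were treated for 24 h in each of fifteen gene-edited reporter lines from A549, HepG2 and WPMY1 cells, then imaged live. After normalising live-cell features to solvent control wells, deviation was defined as ≥3 of 4 wells lying past the 95th percentile of control Euclidean distances. Reproducibility was defined as a median replicate Pearson correlation above the 95th percentile of non-replicates. Both had to hold for phenotypic activity.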

Another test deals with A549-CANX-COX4. The test is described as above. The method in brief:
as §1

Another test deals with A549-GM130-SQSTM1. The description is as above. The method in brief:
as §1

A further test has as its system A549-TP53BP1-CLTA. The description is as above. The method in brief: as §1
The test system of another test is A549-TUBA1B-RELA. The description is as above. The method in brief:
as §1

For test [1], the system named is HepG2-ACTB-RAB5A. Described as above. A digest of the protocol: as §1
The test system of test [2] is HepG2-CANX-COX4. Described as above. A digest of the protocol:
as §1

The test system of test [3] is HepG2-GM130-SQSTM1. Described as above. A digest of the protocol:
as §1

Another test deals with HepG2-TP53BP1-CLTA. The description is as above. The method in brief:
as §1

Another test relates to HepG2-TUBA1B-RELA. The test is described as above. A digest of the protocol:
as §1

For a further test, the system named is WPMY1-ACTB-RAB5A. The description is as above. A digest of the protocol:
as §1

The subject of a further test is WPMY1-CANX-COX4. Described as above. A digest of the protocol: as §1
In test [4] the test system is WPMY1-GM130-SQSTM1. Described as above. The method in brief: as §1
For test [5], the system named is WPMY1-TP53BP1-CLTA. The description is as above. A digest of the protocol: as §1
A further test has as its system WPMY1-TUBA1B-RELA. The description is as above. The method in brief:
as §1

In test [6] the test system is HepG2-ACTB-RAB5A. In words: lowest phenotypically active concentration; higher = less potent. A digest of the protocol: as §1
Test [7] has as its system HepG2-CANX-COX4. Described as above. The method in brief:
as §1

For test [8], the system named is HepG2-GM130-SQSTM1. Described as above. A digest of the protocol:
as §1

The test system of test [9] is WPMY1-GM130-SQSTM1. The test is described as above. The method in brief:
as §1

Test [10] has as its system WPMY1-TP53BP1-CLTA. The description is as above. A digest of the protocol: as §1

Structures are written as SMILES. Structures can show the parent of a compound that is named as a salt. Where only a bound is given, the exact number is not on record here.

On to `Cc1c(C(=O)Nc2cccc(C(F)(F)F)c2)cc(-c2ccccc2)n1CCCN1CCOCC1`, for which the phenotypically active in the test with A549-ACTB-RAB5A is 1 (active); with A549-CANX-COX4 it was 0 (inactive); with A549-GM130-SQSTM1, 1 (active); with A549-TP53BP1-CLTA, 0 (inactive); with A549-TUBA1B-RELA, 0 (inactive); in the test on HepG2-ACTB-RAB5A [1], 0 (inactive). Moreover, the phenotypically active with HepG2-CANX-COX4 [2], with HepG2-GM130-SQSTM1 [3], with HepG2-TP53BP1-CLTA, in the test on HepG2-TUBA1B-RELA, in the test on WPMY1-ACTB-RAB5A and in the test with WPMY1-CANX-COX4 was 0 (inactive) in each case. Moreover, the phenotypically active in the test on WPMY1-GM130-SQSTM1 [4], in the test with WPMY1-TP53BP1-CLTA [5] and in the test with WPMY1-TUBA1B-RELA was 0 (inactive) in each case.

`C=C1[C@@H](C)[C@H]2[C@H](Cc3ccccc3)NC(=O)[C@]23OC(=O)C=C[C@H](O)CCC[C@@H](C)CC=C[C@H]3[C@@H]1O` [Cytochalasin B]: the “lowest phenotypically active concentration” value with HepG2-ACTB-RAB5A [6] amounted to 1 µM; in the test on HepG2-CANX-COX4 [7] it was 1 µM; in the test on HepG2-GM130-SQSTM1 [8] it was 1 µM; in the test with WPMY1-GM130-SQSTM1 [9], 3 µM; in the test with WPMY1-TP53BP1-CLTA [10], 3 µM. For the same compound, the phenotypically active in the test with A549-ACTB-RAB5A, with A549-CANX-COX4, with A549-GM130-SQSTM1, with A549-TP53BP1-CLTA, in the test on A549-TUBA1B-RELA and in the test on HepG2-ACTB-RAB5A [1] was 1 (active) throughout. For the same compound, the phenotypically active with HepG2-CANX-COX4 [2], in the test on HepG2-GM130-SQSTM1 [3], with HepG2-TP53BP1-CLTA, in the test with HepG2-TUBA1B-RELA, in the test on WPMY1-ACTB-RAB5A and in the test with WPMY1-CANX-COX4 was 1 (active) each time. The phenotypically active in the test with WPMY1-GM130-SQSTM1 [4], in the test with WPMY1-TP53BP1-CLTA [5] and in the test on WPMY1-TUBA1B-RELA was 1 (active) in each case.

Take `C/C=C(/C)C(=O)O[C@H]1C(C)=C2[C@H]([C@@H]1OC(=O)CCCCCCC)[C@@](C)(OC(C)=O)C[C@H](OC(=O)CCC)[C@@]1(O)[C@H]2OC(=O)[C@@]1(C)O` [Thapsigargin]: the “lowest phenotypically active concentration” value in the test on HepG2-ACTB-RAB5A [6], in the test with HepG2-CANX-COX4 [7], in the test on HepG2-GM130-SQSTM1 [8], in the test with WPMY1-GM130-SQSTM1 [9] and in the test on WPMY1-TP53BP1-CLTA [10] was at most 0.3 µM each time. In addition, the phenotypically active in the test on A549-ACTB-RAB5A, with A549-CANX-COX4, in the test on A549-GM130-SQSTM1, in the test with A549-TP53BP1-CLTA, with A549-TUBA1B-RELA and with HepG2-ACTB-RAB5A [1] was 1 (active) in each case. Moreover, the phenotypically active in the test on HepG2-CANX-COX4 [2], with HepG2-GM130-SQSTM1 [3], with HepG2-TP53BP1-CLTA, in the test with HepG2-TUBA1B-RELA, with WPMY1-ACTB-RAB5A and in the test with WPMY1-CANX-COX4 was 1 (active) in each case. Moreover, the phenotypically active in the test on WPMY1-GM130-SQSTM1 [4], with WPMY1-TP53BP1-CLTA [5] and in the test with WPMY1-TUBA1B-RELA was 1 (active) in each case.

Consider `Cc1cc2c(C(C)C)c(O)c(O)c(C=O)c2c(O)c1-c1c(C)cc2c(C(C)C)c(O)c(O)c(C=O)c2c1O` [gossypol], for which the “lowest phenotypically active concentration” value in the test on HepG2-ACTB-RAB5A [6] is 9 µM; in the test with HepG2-CANX-COX4 [7] it was 9 µM; with HepG2-GM130-SQSTM1 [8], 9 µM; with WPMY1-GM130-SQSTM1 [9], 9 µM; in the test on WPMY1-TP53BP1-CLTA [10] it was 3 µM. The phenotypically active with A549-ACTB-RAB5A, with A549-CANX-COX4, with A549-GM130-SQSTM1, with A549-TP53BP1-CLTA, with A549-TUBA1B-RELA and in the test on HepG2-ACTB-RAB5A [1] was 1 (active) throughout. In addition, the phenotypically active in the test with HepG2-CANX-COX4 [2], in the test with HepG2-GM130-SQSTM1 [3], in the test on HepG2-TP53BP1-CLTA, with HepG2-TUBA1B-RELA, in the test on WPMY1-ACTB-RAB5A and in the test with WPMY1-CANX-COX4 was 1 (active) in each case. Further, the phenotypically active in the test on WPMY1-GM130-SQSTM1 [4], in the test on WPMY1-TP53BP1-CLTA [5] and in the test on WPMY1-TUBA1B-RELA was 1 (active) in each case.

Take `CN1CCC2=C[C@H](O)[C@H]3OC(=O)c4cc5c(cc4[C@H]3[C@@H]21)OCO5` [Hippeastrine hydrobromide]: the “lowest phenotypically active concentration” value in the test on HepG2-CANX-COX4 [7] turned out to be 9 µM. Also, the phenotypically active in the test with A549-ACTB-RAB5A is 1 (active); in the test on A549-CANX-COX4, 0 (inactive); in the test with A549-GM130-SQSTM1 it was 0 (inactive); in the test on A549-TP53BP1-CLTA it was 0 (inactive); in the test with A549-TUBA1B-RELA, 0 (inactive); in the test on HepG2-ACTB-RAB5A [1] it was 0 (inactive). For the same compound, the phenotypically active in the test on HepG2-CANX-COX4 [2] is 1 (active); in the test with HepG2-GM130-SQSTM1 [3], 0 (inactive); in the test on HepG2-TP53BP1-CLTA, 0 (inactive); in the test with HepG2-TUBA1B-RELA it was 0 (inactive); in the test on WPMY1-ACTB-RAB5A it was 0 (inactive); in the test on WPMY1-CANX-COX4, 0 (inactive). Also, the phenotypically active in the test with WPMY1-GM130-SQSTM1 [4], in the test on WPMY1-TP53BP1-CLTA [5] and in the test with WPMY1-TUBA1B-RELA was 0 (inactive) in each case.
